{"source": "paper PMC11062922", "about": "(Nature Chemical Biology, 2023)", "key": {"[1]": {"test_system": "AAK1", "parameters": "species or system human, MV4-11 + K-562 + COLO205 + SK-N-BE2 + OVCAR-8", "conditions": "read-out: apparent Kd, n = 1"}, "[2]": {"test_system": "BMP2K", "parameters": "species or system human, MV4-11 + K-562 + COLO205 + SK-N-BE2 + OVCAR-8", "conditions": "read-out: apparent Kd, n = 1"}, "[3]": {"test_system": "CLK1", "parameters": "species or system human, MV4-11 + K-562 + COLO205 + SK-N-BE2 + OVCAR-8", "conditions": "read-out: apparent Kd; compound concentrations: 100 nM and 1000 nM (sheet 'Samples'), CATDS: 3.2985166948547001E-2; n = 1"}, "[4]": {"test_system": "CLK4", "parameters": "species or system human, MV4-11 + K-562 + COLO205 + SK-N-BE2 + OVCAR-8", "conditions": "read-out: apparent Kd, compound concentrations: 100 nM and 1000 nM (sheet 'Samples'), n = 1"}, "[5]": {"test_system": "CSNK2A2", "parameters": "species or system human, MV4-11 + K-562 + COLO205 + SK-N-BE2 + OVCAR-8", "conditions": "read-out: apparent Kd, compound concentrations: 100 nM and 1000 nM (sheet 'Samples'), n = 1"}, "[6]": {"test_system": "FLT3", "parameters": "species or system human, MV4-11 + K-562 + COLO205 + SK-N-BE2 + OVCAR-8", "conditions": "read-out: apparent Kd, compound concentrations: 100 nM and 1000 nM (sheet 'Samples'), n = 1"}, "[7]": {"test_system": "GSK3A", "parameters": "species or system human, MV4-11 + K-562 + COLO205 + SK-N-BE2 + OVCAR-8", "conditions": "read-out: apparent Kd, n = 1"}, "[8]": {"test_system": "GSK3B", "parameters": "species or system human, MV4-11 + K-562 + COLO205 + SK-N-BE2 + OVCAR-8", "conditions": "read-out: apparent Kd, n = 1"}, "[9]": {"test_system": "NUAK1", "parameters": "species or system human, MV4-11 + K-562 + COLO205 + SK-N-BE2 + OVCAR-8", "conditions": "read-out: apparent Kd, compound concentrations: 100 nM and 1000 nM (sheet 'Samples'), n = 1"}, "[10]": {"test_system": "PRKD2", "parameters": "species or system human, MV4-11 + K-562 + COLO205 + SK-N-BE2 + OVCAR-8", "conditions": "read-out: apparent Kd, compound concentrations: 100 nM and 1000 nM (sheet 'Samples'), n = 1"}, "[11]": {"target": "Q6ZSR9 (human, UniProt Q6ZSR9)", "sequence (Q6ZSR9 whole entry, looked up)": "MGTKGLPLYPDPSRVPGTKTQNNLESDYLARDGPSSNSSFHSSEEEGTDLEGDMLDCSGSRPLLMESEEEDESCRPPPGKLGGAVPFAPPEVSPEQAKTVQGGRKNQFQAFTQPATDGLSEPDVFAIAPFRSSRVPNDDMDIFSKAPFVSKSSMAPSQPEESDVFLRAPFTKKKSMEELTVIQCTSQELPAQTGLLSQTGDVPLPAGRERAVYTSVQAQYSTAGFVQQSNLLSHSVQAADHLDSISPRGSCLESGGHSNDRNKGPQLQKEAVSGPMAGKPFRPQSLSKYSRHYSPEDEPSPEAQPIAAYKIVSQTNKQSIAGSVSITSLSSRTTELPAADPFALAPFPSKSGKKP", "parameters": "species or system MV4-11 + K-562 + COLO205 + SK-N-BE2 + OVCAR-8", "conditions": "read-out: apparent Kd, n = 1"}, "[12]": {"test_system": "DYRK1A", "parameters": "species or system human, MV4-11 + K-562 + COLO205 + SK-N-BE2 + OVCAR-8", "conditions": "read-out: apparent Kd; compound concentrations: 100 nM and 1000 nM (sheet 'Samples'), CATDS: 1.19408465116969E-2; n = 1"}, "[13]": {"test_system": "MELK", "parameters": "species or system human, MV4-11 + K-562 + COLO205 + SK-N-BE2 + OVCAR-8", "conditions": "read-out: apparent Kd, n = 1"}, "[14]": {"test_system": "PAK4", "parameters": "species or system human, MV4-11 + K-562 + COLO205 + SK-N-BE2 + OVCAR-8", "conditions": "read-out: apparent Kd, n = 1"}, "[15]": {"test_system": "RET", "parameters": "species or system human, MV4-11 + K-562 + COLO205 + SK-N-BE2 + OVCAR-8", "conditions": "read-out: apparent Kd, n = 1"}, "[16]": {"test_system": "CSNK2A1;CSNK2A3", "parameters": "species or system human, MV4-11 + K-562 + COLO205 + SK-N-BE2 + OVCAR-8", "conditions": "read-out: apparent Kd; compound concentrations: 100 nM and 1000 nM (sheet 'Samples'), CATDS: 0.112951755046268; n = 1"}, "[17]": {"test_system": "MYLK3", "parameters": "species or system human, MV4-11 + K-562 + COLO205 + SK-N-BE2 + OVCAR-8", "conditions": "read-out: apparent Kd; compound concentrations: 100 nM and 1000 nM (sheet 'Samples'), CATDS: 1.37346756795961E-2; n = 1"}, "[18]": {"conditions": "compound concentrations:100 nM and 1000 nM (sheet 'Samples')"}}, "note": "Like-named read-outs stand apart in the source and are kept apart here."}
{"molecule": "CCN(CC)Cc1ccc(Nc2nccc(-c3cnn4ncccc34)n2)cc1", "note": "[GW780056X]", "values": [{"measurement": "potency estimated from few doses", "setting": "[1]; compound concentrations: 100 nM and 1000 nM (sheet 'Samples'), CATDS: 2.17265123337868E-2", "value": 1010, "unit": "nM"}, {"measurement": "potency estimated from few doses", "setting": "[2]; compound concentrations: 100 nM and 1000 nM (sheet 'Samples'), CATDS: 1.8132469854257299E-2", "value": 1950, "unit": "nM"}, {"measurement": "potency estimated from few doses", "setting": "[3]", "value": 346, "unit": "nM"}, {"measurement": "potency estimated from few doses", "setting": "[4]; CATDS: 3.0818268189282499E-2", "value": 403, "unit": "nM"}, {"measurement": "potency estimated from few doses", "setting": "[5]; CATDS: 1.97839070790959E-2", "value": 1380, "unit": "nM"}, {"measurement": "potency estimated from few doses", "setting": "[6]; CATDS: 9.2784316233310501E-2", "value": 48.8, "unit": "nM"}, {"measurement": "potency estimated from few doses", "setting": "[7]; compound concentrations: 100 nM and 1000 nM (sheet 'Samples'), CATDS: 2.5871712918447001E-2", "value": 616, "unit": "nM"}, {"measurement": "potency estimated from few doses", "setting": "[8]; compound concentrations: 100 nM and 1000 nM (sheet 'Samples'), CATDS: 2.3506229340690101E-2", "value": 798, "unit": "nM"}, {"measurement": "potency estimated from few doses", "setting": "[9]; CATDS: 0.242637090604084", "value": 11.6, "unit": "nM"}, {"measurement": "potency estimated from few doses", "setting": "[10]; CATDS: 2.64855086193518E-2", "value": 580, "unit": "nM"}, {"measurement": "potency estimated from few doses", "setting": "[11]; compound concentrations: 100 nM and 1000 nM (sheet 'Samples'), CATDS: 2.1989322106712401E-2", "value": 971, "unit": "nM"}]}
{"molecule": "CCn1c(-c2cccnc2O)nc2cnccc21", "note": "[SB-736715]", "values": [{"measurement": "potency estimated from few doses", "setting": "[1]; compound concentrations: 100 nM and 1000 nM (sheet 'Samples'), CATDS: 1.3866746573900799E-2", "value": 1530, "unit": "nM"}, {"measurement": "potency estimated from few doses", "setting": "[12]", "value": 2220, "unit": "nM"}, {"measurement": "potency estimated from few doses", "setting": "[10]; CATDS: 1.32694977387129E-2", "value": 1700, "unit": "nM"}]}
{"molecule": "CCn1c(-c2nonc2N)nc2c(C#CC(C)(C)O)nc(O[C@@H](CN)c3ccccc3)cc21.O=C(O)C(F)(F)F", "note": "[GSK1007102B]", "values": [{"measurement": "potency estimated from few doses", "setting": "[1]; [18]", "value": 67.3, "unit": "nM"}, {"measurement": "potency estimated from few doses", "setting": "[2]; [18]", "value": 355, "unit": "nM"}, {"measurement": "potency estimated from few doses", "setting": "[7]; [18]", "value": 46.1, "unit": "nM"}, {"measurement": "potency estimated from few doses", "setting": "[8]; [18]", "value": 40.5, "unit": "nM"}, {"measurement": "potency estimated from few doses", "setting": "[13]; [18]", "value": 1040, "unit": "nM"}, {"measurement": "potency estimated from few doses", "setting": "[14]; [18]", "value": 39.8, "unit": "nM"}, {"measurement": "potency estimated from few doses", "setting": "[11]; [18]", "value": 111, "unit": "nM"}, {"measurement": "potency estimated from few doses", "setting": "[15]; [18]", "value": 1250, "unit": "nM"}]}
{"molecule": "O=C(O)C(F)(F)F.O=c1[nH]ccc2nc(N[C@@H]3CCNC3)nc(Nc3ccc4c(c3)S(=O)(=O)CC4)c12", "note": "[GSK2181306A]", "values": [{"measurement": "potency estimated from few doses", "setting": "[1]; compound concentrations: 100 nM and 1000 nM (sheet 'Samples'), CATDS: 1.0213142208507E-2", "value": 800, "unit": "nM"}, {"measurement": "potency estimated from few doses", "setting": "[2]; compound concentrations: 100 nM and 1000 nM (sheet 'Samples'), CATDS: 1.9243702463248E-2", "value": 190, "unit": "nM"}, {"measurement": "potency estimated from few doses", "setting": "[4]; CATDS: 8.1810149624153006E-3", "value": 1760, "unit": "nM"}, {"measurement": "potency estimated from few doses", "setting": "[16]", "value": 11.3, "unit": "nM"}, {"measurement": "potency estimated from few doses", "setting": "[5]; CATDS: 0.17006619432900399", "value": 6.46, "unit": "nM"}, {"measurement": "potency estimated from few doses", "setting": "[6]; CATDS: 8.5928839760778392E-3", "value": 1430, "unit": "nM"}, {"measurement": "potency estimated from few doses", "setting": "[7]; compound concentrations: 100 nM and 1000 nM (sheet 'Samples'), CATDS: 1.81293399995681E-2", "value": 213, "unit": "nM"}, {"measurement": "potency estimated from few doses", "setting": "[8]; compound concentrations: 100 nM and 1000 nM (sheet 'Samples'), CATDS: 1.53717620719534E-2", "value": 296, "unit": "nM"}, {"measurement": "potency estimated from few doses", "setting": "[13]; compound concentrations: 100 nM and 1000 nM (sheet 'Samples'), CATDS: 8.8391559742386702E-3", "value": 1290, "unit": "nM"}, {"measurement": "potency estimated from few doses", "setting": "[17]", "value": 378, "unit": "nM"}, {"measurement": "potency estimated from few doses", "setting": "[9]; CATDS: 6.4011411937308901E-2", "value": 25.9, "unit": "nM"}, {"measurement": "potency estimated from few doses", "setting": "[14]; compound concentrations: 100 nM and 1000 nM (sheet 'Samples'), CATDS: 3.0355378859093798E-2", "value": 85, "unit": "nM"}, {"measurement": "potency estimated from few doses", "setting": "[10]; CATDS: 1.40189699777229E-2", "value": 361, "unit": "nM"}, {"measurement": "potency estimated from few doses", "setting": "[11]; compound concentrations: 100 nM and 1000 nM (sheet 'Samples'), CATDS: 1.2146463936907201E-2", "value": 503, "unit": "nM"}, {"measurement": "potency estimated from few doses", "setting": "[15]; compound concentrations: 100 nM and 1000 nM (sheet 'Samples'), CATDS: 2.5699150815533801E-2", "value": 113, "unit": "nM"}]}
